# The whole screen tested about 3,200 compounds, of which about 2,900 (91%) were called active.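 How the source made its calls: active means EC50 no more than a set limit of log units above the highest dose; inactive means the rest.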 So high a share suggests a set chosen from earlier hits. This is one part of the list. Results with a measured potency or affinity are listed apart.
# Assay: S. pyogenes SKKanGAS kanamycin growth inhibitors – SKKanGAS strain, luminescence, dose confirmation, streptokinase promoter inhibitor project, dose response (AID 1902);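 further: lower survival reflects blocked streptokinase promoter driving kanamycin resistance gene; 0% = DMSO median and -100% = tetracycline positive control median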
# Conditions: kanamycin survival, BacTiterGlo, 6 h; at 15 µM (top of the series)
row,Structure (SMILES),"activity change, negative = inhibition"
1,N#C/C(=C\c1ccc(/C=C(/C#N)c2nn(CCO)c(N)c2C#N)cc1)c1nn(CCO)c(N)c1C#N,-60.6% (active)

# Reference: PubChem BioAssay AID1902 (Broad Institute, 2009)
